{"source": "PubChem BioAssay (Tox21)", "note": "Records with an inconclusive call do not appear. A call without a number means that no potency is given here. The source made the active and inactive calls. Calls come from the whole dose curve; as a rule, active = well fitted cell-killing curve with a large enough effect in the repeat runs; inconclusive = weak or mixed curves, or effect the other way; inactive = no such curve, though single readings can be large or run the other way. Non-standard residues stand in square brackets, D forms with d. Residues, ends and D or L forms follow the SMILES beside them. *: point of attachment. Sta = CC(C)C[C@H](N)[C@@H](O)CC(=O)O; Isovaleryl = CC(C)CC(=O)*", "data": [{"experiment": "qHTS assay to identify small molecule antagonists of the thyroid receptor (TR) signaling pathway - cell viability counter screen (AID 743064); note: nearly all actives have a fitted effect of over 50% in size", "settings": "GH3.TRE-Luc viability, CellTiter-Fluor, 24 h; series mostly up to 70.3 µM", "excerpt": "National Center for Advancing Translational Sciences [NCATS]\nNIH Chemical Genomics Center [NCGC]\nU.S. Environmental Protection Agency [EPA]\nNational Institutes of Environmental Health Sciences [NIEHS]\nNational Toxicology Program [NTP]\nU.S. Food and Drug Administration [FDA]\nThyroid receptor (TR), a nuclear hormone receptor, plays an important role in development, proliferation, differentiation, metabolism, brain function, and cardiovascular system. […] To profile the Tox21 10K compound library in TR signaling, a cell-based GH3-TRE-Luc assay (GH3.TRE-Luc cell line, developed by the laboratory of Dr. Albertinka J. Murk, Wageningen University) was used to measure the inhibition of TR. GH3 (rat pituitary tumor) cells stably expressing a TR activity sensor consisting of two TR response elements and a luciferase reporter gene. The cytotoxicity of the Tox21 compound library against the GH3.TRE-Luc cell line was tested in parallel by measuring the cell viability using CellTiter-Fluor assay (Promega, Madison, WI) in the same wells.\nTox21 Assay Protocol Summary:\nGH3.TRE-Luc cells were dispensed at 1500 cells/4 uL/well into 1536-well white solid bottom plates using a Multidrop Combi dispenser (Thermo Fisher Scientific Inc., Waltham, MA). After the assay plates were incubated at 37 C for 4 hours, 23 nL of library compound or DMSO controls was transferred to the assay plates by a pintool station (Kalypsys, San Diego, CA), followed by addition of 1 ul of T3 (1 nM, final concentration in the wells) to stimulate TR transactivation. The assay plates were incubated at 37 C for 23.5 h, and then 1 uL of CellTiter-Fluor reagent (Promega, Madision, WI) of measuring cytotoxicity was added to each well using a Bioraptr Flying Reagent Dispenser (FRD) workstation (Beckman Coulter, Indianapolis, IN, USA). The plates were incubated at 37C and 5% CO2 for additional 30 min, and fluorescence intensity was measured by a ViewLux plate reader (PerkinElmer, Shelton, CT).", "values": [{"smiles": "C/C=C(\\C)C=O", "Potency": "inactive"}, {"smiles": "C[C@]12C=CC(=O)C=C1[C@@H](F)C[C@@H]1[C@@H]2[C@@H](O)C[C@@]2(C)[C@H]1CC[C@]2(O)C(=O)CO", "Potency": "inactive"}, {"smiles": "CC[N+](C)(CC)CC", "Potency": "inactive"}, {"smiles": "Cc1ccc(O)c(C(=O)c2ccccc2)c1", "Potency": "inactive"}, {"smiles": "c1cc2ccc3ccc4ccc5cccc6c(c1)c2c3c4c56", "activity change, negative = cytotoxic": "20.6% [at 3.79 µM] (inactive)"}, {"smiles": "CCCCC(CC)COC(=O)CC#N", "note": "(stereo not given)", "Potency": "inactive"}, {"smiles": "C[Si](C)(C)O[Si](O)(O)O", "Potency": "inactive"}, {"smiles": "CC(CN1CC(=O)NC(=O)C1)N1CC(=O)NC(=O)C1", "note": "(stereo not given)", "Potency": "inactive"}, {"smiles": "O=c1[nH]c(=O)c2cn[nH]c2[nH]1", "Potency": "inactive"}, {"smiles": "CC(C)CC(=O)N[C@H](C(=O)N[C@H](C(=O)N[C@@H](CC(C)C)[C@@H](O)CC(=O)N[C@@H](C)C(=O)N[C@@H](CC(C)C)[C@@H](O)CC(=O)O)C(C)C)C(C)C", "note": "(Isovaleryl-VV[Sta]A[Sta]-OH)", "Potency": "inactive"}, {"smiles": "CC(=O)SC[C@@H](C)C(=O)N1CCC[C@H]1C(=O)N[C@@H](Cc1ccccc1)C(=O)O", "Potency": "inactive"}, {"smiles": "CC(C)(C)NCC(O)COc1cccc2c1CCC(=O)N2", "note": "(stereo not given)", "Potency": "inactive"}, {"smiles": "C=CCOC(=O)CCCCCCCC", "Potency": "inactive"}, {"smiles": "N=C(N)N", "Potency": "inactive"}, {"smiles": "C=CCON/C(CCC)=C1\\C(=O)CC(C)(C)C(C(=O)OC)=C1O", "Potency": "inactive"}, {"smiles": "O=C(O)Cc1c(Cl)ccc(Cl)c1Cl", "Potency": "inactive"}, {"smiles": "O=P(O)(O)C(O)(Cc1cccnc1)P(=O)(O)O", "Potency": "inactive"}, {"smiles": "CCCC(=O)CC", "Potency": "inactive"}, {"smiles": "CCCCCCCOC(C)=O", "Potency": "inactive"}, {"smiles": "CCCCCCCCCCCBr", "Potency": "inactive"}, {"smiles": "CCN1CCN(C(=O)N[C@@H](C(=O)N[C@@H]2C(=O)N3C(C(=O)O)=C(CSc4nnnn4C)CS[C@H]23)c2ccc(O)cc2)C(=O)C1=O", "Potency": "inactive"}, {"smiles": "CC(C)OCCO", "Potency": "inactive"}, {"smiles": "C=CC(=O)OCCOCCOCC", "Potency": "inactive"}, {"smiles": "CC(=O)OC1CCC(C(C)(C)C)CC1", "note": "(stereo not given)", "Potency": "inactive"}, {"smiles": "Cc1cc(N)no1", "Potency": "inactive"}, {"smiles": "CC(C)(C)C(=O)CCc1ccc(Cl)cc1", "Potency": "inactive"}, {"smiles": "CCO[Si](CC(C)C)(OCC)OCC", "Potency": "inactive"}, {"smiles": "CCCOc1ccc(C(=O)OCCN(CC)CC)cc1N", "Potency": "inactive"}, {"smiles": "Nc1cc(S(=O)(=O)O)ccc1O", "Potency": "inactive"}, {"smiles": "N#Cc1ccccc1C#N", "Potency": "inactive"}, {"smiles": "CN(C)CCCN(C)C", "activity change, negative = cytotoxic": "20.5% [at 8.44 µM] (inactive)"}, {"smiles": "CC1(C)S[C@@H]2[C@H](NC(=O)Cc3ccccc3)C(=O)N2[C@H]1C(=O)O", "note": "(tested in a mixture with another compound)", "Potency": "inactive"}, {"smiles": "Clc1cc(Cl)c(Cl)c(Cl)c1Cl", "Potency": "inactive"}, {"smiles": "CCCC(=O)OC", "Potency": "inactive"}, {"smiles": "CC/C=C\\CCOC(=O)c1ccccc1", "Potency": "inactive"}, {"smiles": "CC(=O)c1c(C)cc(C(C)(C)C)cc1C", "Potency": "inactive"}, {"smiles": "CC(O)CCCCn1c(=O)c2c(ncn2C)n(C)c1=O", "note": "(stereo not given)", "Potency": "inactive"}, {"smiles": "CCN(CC)CC", "Potency": "inactive"}, {"smiles": "CC/C=C\\CCCCCCCCCCOC(C)=O", "Potency": "inactive"}, {"smiles": "CCCCC(CC)CCC(CC(C)C)OS(=O)(=O)O", "note": "(stereo not given)", "Potency": "inactive"}]}]}
